Assay results taken from PubChem BioAssay AID1159580 (chemical genetic matrix, 2015).
Screen size: about 5,500 compounds; about 2,000 (36%) were called active. Inconclusive results (about 18%) are left out. Rule as the data show it: active = normalized growth mostly below about 0.91 (no sharp cut-off); inconclusive = no clear call, values can overlap the other calls; inactive = mostly above about 0.92. The list shows a part of the results.

Assay: chemical genetic growth profiling, strain panel (AID 1159580);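 also: tested at 20 µM; growth read once vehicle control cultures reached saturation at 30 °C; 1 = growth at the plate median or of vehicle wells; lower values mean less growth of the strain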
Conditions: growth OD

Measured: normalized growth

C[C@@H]1CC2C3CCC4=CC(=O)C=C[C@]4(C)[C@@]3(F)[C@@H](O)C[C@]2(C)[C@@]1(O)C(=O)COP(=O)(O)O (stereo partly drawn)
inactive: S. cerevisiae deletion strains, locus YJR066W, strain TOR1, active compounds read low 0.95 | S. cerevisiae deletion strains, locus YJR075W, strain HOC1, active compounds read low 1.02 | S. cerevisiae deletion strains, locus YKL009W, strain mrt4, active compounds read low 1 | S. cerevisiae deletion strains, locus YKL068W, active compounds read low 1.01 | S. cerevisiae deletion strains, locus YKL085W, strain MDH1 (second series), active compounds read low 1.05 | S. cerevisiae deletion strains, locus YKL085W, strain MDH1, active compounds read low 1.05 | S. cerevisiae deletion strains, locus YKL160W, strain elf1, active compounds read low 0.965 | S. cerevisiae deletion strains, locus YKR001C, strain vps1, active compounds read low 0.997 | S. cerevisiae deletion strains, locus YKR026C, strain gcn3, active compounds read low 0.966 | S. cerevisiae deletion strains, locus YKR091W, strain srl3, active compounds read low 0.982 | S. cerevisiae deletion strains, locus YLL001W, strain dnm1, active compounds read low 0.931 | S. cerevisiae deletion strains, locus YLL026W, active compounds read low 0.986 | S. cerevisiae deletion strains, locus YLL041C, strain sdh2, active compounds read low 0.97 | S. cerevisiae deletion strains, locus YLR027C, strain aat2, active compounds read low 0.975 | S. cerevisiae deletion strains, locus YLR039C, strain RIC1, active compounds read low 1.02 | S. cerevisiae deletion strains, locus YLR058C, strain SHM2, active compounds read low 1.01 | S. cerevisiae deletion strains, locus YLR102C, strain apc9, active compounds read low 0.993 | S. cerevisiae deletion strains, locus YLR113W, strain HOG1, active compounds read low 0.977 | S. cerevisiae deletion strains, locus YLR221C, strain rsa3, active compounds read low 1.01 | S. cerevisiae deletion strains, locus YLR258W, strain gsy2, active compounds read low 1 | S. cerevisiae deletion strains, locus YLR262C, strain YPT6 (second series), active compounds read low 0.959 | S. cerevisiae deletion strains, locus YLR262C, strain YPT6, active compounds read low 1.01 | S. cerevisiae deletion strains, locus YLR268W, strain sec22, active compounds read low 0.996 | S. cerevisiae deletion strains, locus YLR320W, strain mms22, active compounds read low 1.01 | S. cerevisiae deletion strains, locus YLR330W, strain CHS5, active compounds read low 1.01 | S. cerevisiae deletion strains, locus YLR342W, strain FKS1 (second series), active compounds read low 1.01 | S. cerevisiae deletion strains, locus YLR342W, strain FKS1, active compounds read low 0.959 | S. cerevisiae deletion strains, locus YLR357W, strain rsc2, active compounds read low 0.957 | S. cerevisiae deletion strains, locus YLR370C, strain arc18, active compounds read low 0.972 | S. cerevisiae deletion strains, locus YLR371W, strain rom2, active compounds read low 0.994 | S. cerevisiae deletion strains, locus YLR384C, strain iki3, active compounds read low 0.959 | S. cerevisiae deletion strains, locus YLR418C, strain cdc73, active compounds read low 1.01 | S. cerevisiae deletion strains, locus YML016C, strain PPZ1, active compounds read low 1 | S. cerevisiae deletion strains, locus YML032C, strain rad52, active compounds read low 0.991 | S. cerevisiae deletion strains, locus YML120C, strain ndi1, active compounds read low 0.97 | S. cerevisiae deletion strains, locus YML124C, strain tub3, active compounds read low 0.993 | S. cerevisiae deletion strains, locus YMR058W, strain fet3, active compounds read low 0.978 | S. cerevisiae deletion strains, locus YMR078C, strain ctf18, active compounds read low 0.987 | S. cerevisiae deletion strains, locus YMR125W, strain sto1, active compounds read low 0.933 | S. cerevisiae deletion strains, locus YMR129W, active compounds read low 0.987 | S. cerevisiae deletion strains, locus YMR205C, strain PFK2, active compounds read low 0.981 | S. cerevisiae deletion strains, locus YMR223W, strain ubp8, active compounds read low 1.01 | S. cerevisiae deletion strains, locus YMR231W, strain pep5, active compounds read low 0.957 | S. cerevisiae deletion strains, locus YMR263W, strain SAP30, active compounds read low 1.01 | S. cerevisiae deletion strains, locus YMR307W, strain GAS1, active compounds read low 1.09 | S. cerevisiae deletion strains, locus YNL067W, strain RPL9B, active compounds read low 1.01 | S. cerevisiae deletion strains, locus YNL071W, strain lat1, active compounds read low 0.985 | S. cerevisiae deletion strains, locus YNL153C, strain GIM3, active compounds read low 0.998 | S. cerevisiae deletion strains, locus YNL183C, strain NPR1, active compounds read low 0.955 | S. cerevisiae deletion strains, locus YNL209W, strain ssb2, active compounds read low 0.986 | S. cerevisiae deletion strains, locus YNL233W, strain BNI4, active compounds read low 1.02 | S. cerevisiae deletion strains, locus YNL248C, strain rpa49, active compounds read low 0.987 | S. cerevisiae deletion strains, locus YNL250W, strain rad50, active compounds read low 0.993 | S. cerevisiae deletion strains, locus YNL271C, strain bni1, active compounds read low 1.01 | S. cerevisiae deletion strains, locus YNL298W, strain CLA4, active compounds read low 1.02 | S. cerevisiae deletion strains, locus YNL307C, strain MCK1, active compounds read low 0.995 | S. cerevisiae deletion strains, locus YNL322C, strain KRE1 (second series), active compounds read low 0.963 | S. cerevisiae deletion strains, locus YNR049C, strain mso1, active compounds read low 0.98 | S. cerevisiae deletion strains, locus YNR052C, strain pop2, active compounds read low 1.02 | S. cerevisiae deletion strains, locus YOL006C, strain TOP1, active compounds read low 1.01 | S. cerevisiae deletion strains, locus YOL012C, strain htz1 1.85 | S. cerevisiae deletion strains, locus YOL147C, strain pex11, active compounds read low 1.01 | S. cerevisiae deletion strains, locus YOR001W, strain rrp6, active compounds read low 0.946 | S. cerevisiae deletion strains, locus YOR061W, strain CKA2, active compounds read low 1.01 | S. cerevisiae deletion strains, locus YOR069W, strain VPS5, active compounds read low 1.01 | S. cerevisiae deletion strains, locus YOR070C, strain gyp1, active compounds read low 0.99 | S. cerevisiae deletion strains, locus YOR080W, strain dia2, active compounds read low 0.94 | S. cerevisiae deletion strains, locus YOR083W, strain WHI5, active compounds read low 0.959 | S. cerevisiae deletion strains, locus YOR106W, strain vam3, active compounds read low 0.928 | S. cerevisiae deletion strains, locus YOR136W, strain idh2, active compounds read low 1 | S. cerevisiae deletion strains, locus YOR144C, strain elg1, active compounds read low 0.997 | S. cerevisiae deletion strains, locus YOR184W, strain ser1, active compounds read low 0.99 | S. cerevisiae deletion strains, locus YOR231W, strain MKK1, active compounds read low 1.01 | S. cerevisiae deletion strains, locus YOR265W, strain rbl2, active compounds read low 0.974 | S. cerevisiae deletion strains, locus YOR270C, strain vph1, active compounds read low 1 | S. cerevisiae deletion strains, locus YOR290C, strain snf2, active compounds read low 1.01 | S. cerevisiae deletion strains, locus YOR316C, strain cot1, active compounds read low 1 | S. cerevisiae deletion strains, locus YPL051W, strain arl3, active compounds read low 1.01 | S. cerevisiae deletion strains, locus YPL078C, strain atp4, active compounds read low 0.935 | S. cerevisiae deletion strains, locus YPL106C, strain sse1, active compounds read low 0.966 | S. cerevisiae deletion strains, locus YPL240C, strain hsp82, active compounds read low 0.976 | S. cerevisiae deletion strains, locus YPL256C, strain CLN2, active compounds read low 0.985 | S. cerevisiae deletion strains, locus YPR119W, strain clb2, active compounds read low 0.993 | S. cerevisiae deletion strains, locus YPR141C, strain kar3, active compounds read low 0.994 | S. cerevisiae deletion strains, locus YPR163C, strain tif3, active compounds read low 0.995 | S. cerevisiae deletion strains, locus YPR167C, strain met16, active compounds read low 0.997 | S. cerevisiae deletion strains, strain wtn01, active compounds read low 1 | S. cerevisiae strains, strain wild type, active compounds read low 1.01
